Data on 59 compounds can be found in PubChem BioAssay AID493191 (Broad Institute, 2011).

Each structure is given as a SMILES string. In all, about 1,300 compounds went through this assay and about 330 (25%) were called active. The list is a sample of the results. Measured potencies and affinities stand elsewhere. Unmarked numbers belong to inactive results. No rule for the calls is given here.

The experiment can be described thus: growth inhibition of MALME3 cells – cell-based, CellTiter-Glo, cherry-picked, orthogonal assay for MITF inhibitor project, dose response (AID 493191). The settings on record: MALME3 melanoma viability, CellTiter-Glo luminescence, 24 h; series mostly up to 35 µM; activity change, negative = inhibition: at the top concentration. A general note: ATP-based viability assays read luminescence as a measure of living cells.
For `Nc1c2c(=O)oc(-c3ccccc3)cc2nn1-c1ccccc1`, the “activity change, negative = inhibition” value was -0.126%. `COc1cccc(C(=O)N/N=C(/c2ccccc2)c2ccccn2)c1`: the “activity change, negative = inhibition” value was -23.3%. To `COc1cc(C(=O)Oc2c(CN3CCOCC3)cc(Cl)c3cccnc23)cc(OC)c1OC` belongs -44.2%. In the case of `O=c1nc(N/N=C/c2ccccn2)cn[nH]1` it was -15.8%. Take `CC(C)c1ccc(CNc2ncccn2)cc1`: the “activity change, negative = inhibition” value is -7.32%. In the case of `CCCCN1CCc2c1nc1ccc(Br)cc1c2N` it was -43%; in that of `CCCOc1ccc(-c2c(=O)n(O)c3ccccc3[n+]2[O-])cc1`, -6.65%; in that of `BrC(=C\c1ccccc1)/C=N/n1cnnc1`, -26.2%. On to `Cc1ccc(C#CC[N+]2(CC#Cc3ccc(C)cc3)CCCCC2)cc1`, for which the “activity change, negative = inhibition” value is -38.5%. In the case of `CC(C)N1C/C(=C/c2cccnc2)C(=O)/C(=C/c2cccnc2)C1` it was -31.7%; in that of `CN1C/C(=C/c2cccnc2)C(=O)/C(=C/c2cccnc2)C1`, 11%; in that of `Cc1cccc(OCc2nc3ccccc3n2C)c1`, 1.51%.

In the case of `O=S(=O)(c1ccc(F)cc1)c1snnc1-c1ccccc1`, the “activity change, negative = inhibition” value was -12.4%. To `CCCOc1ccc(C(=O)C(CN2CCCC2)c2ccccc2)cc1` (centres undefined) belongs -37.2%.

As to `O=C(CSc1ccc(Cl)cc1)NC1CCCC1`, the “activity change, negative = inhibition” value is -1.8%. In the case of `O=C(/C=C/c1ccccc1Cl)NC1CCCCC1` it was 8.1%; in that of `O=C(CCCN1C(=O)S/C(=C\c2ccccc2)C1=O)NNC(=O)c1ccccc1O`, -9.65%.

With `N/C(=N\OC(=O)c1ccccc1Cl)c1ccccn1`, the “activity change, negative = inhibition” value is -32.8%. Turning to `Cc1ccc(C(=O)c2no[n+]([O-])c2C(=O)c2ccc(C)cc2)cc1`, the “activity change, negative = inhibition” value was -26.9%.

`CN(C)c1ccc(/C=N\NC(=O)c2cccc3cc[nH]c23)cc1`: the “activity change, negative = inhibition” value was 1.73%. In the case of `CCOC(=O)N1CCN(C(=O)c2ccc(Cn3c(=S)[nH]c4ccc(Br)cc4c3=O)cc2)CC1` it was -20.7%; in that of `CCC(=O)N1CCN(c2ccc(Cl)cc2NC(=O)c2ccc([N+](=O)[O-])o2)CC1`, -43.4%; in that of `Cn1c(/C(C#N)=C/c2ccc(-c3ccc(S(N)(=O)=O)cc3)o2)nc2ccccc21`, -11.6%.

Consider `Clc1c(-c2ccccc2)nc2ccccn12`, for which the “activity change, negative = inhibition” value is 4.22%. On to `Cc1cc(N2CCOCC2)n2ncc(-c3ccccc3Cl)c2n1`, for which the “activity change, negative = inhibition” value is -2.42%. In the case of `Cc1cc(C(=O)CN2C(=O)c3ccccc3S2(=O)=O)c(C)n1-c1ccccc1` it was -2.78%; in that of `C#Cc1cccc(NC(=O)CSc2nnc(-c3ccc(C(F)(F)F)cn3)o2)c1`, 7.2%; in that of `Cc1ccc2c(c1)Oc1ccc(NC(=O)CCl)cc1C(=O)N2`, -38.9%. In the case of `CCCN(CC(=O)Nc1ccccc1C)C(=O)CCl` it was -20.5%.

With `Cc1ccc(CC(=O)Nc2ccc(Cl)cn2)cc1`, the “activity change, negative = inhibition” value is 7.43%. To `CS(=O)(=O)c1ccc2nc(NC(=O)c3ccccc3Br)sc2c1` belongs 13.2%. As to `O=C(c1ccc(F)cc1)C(CN1CCOCC1)c1ccccc1` (centres undefined), the “activity change, negative = inhibition” value was -21.3%.

Consider `COc1ccc(S(=O)NC2CCCCC2)c(OC)c1C` (centres undefined), for which the “activity change, negative = inhibition” value is -5.41%. In the case of `COc1cc(CN2CCC(Cc3ccccc3)CC2)cc(OC)c1OC` it was 7.73%. In the case of `CC(=O)c1ccc(S(=O)(=O)N2CCN(C(=O)/C=C/c3ccc4ccccc4n3)CC2)cc1` it was -3.46%; in that of `COc1ccc(NC(=O)c2cc3ccccc3[nH]2)cc1`, 3.96%.

Consider `COc1ccc2cc3cc(C(=O)NCCc4ccc(OC)c(OC)c4)oc3nc2c1`, for which the “activity change, negative = inhibition” value was -18.4%. As to `Cc1cc(O)ccc1Nc1nc(-c2cccnc2)cs1`, the “activity change, negative = inhibition” value is 3.74%. In the case of `CCOC(=O)C1CCCN(C(=O)C2CCN(S(=O)(=O)CC)CC2)C1` (centres undefined) it was 1.71%. To `CCOc1ccc(OCc2ccc(C(=O)N/N=C(\C)c3ccccn3)cc2)cc1` belongs -39.2%; to `CCOC(=O)c1ccc(NC(=O)CC2SCCNC2=O)cc1` (centres undefined), -0.676%; to `CCOC(=O)c1ccc(NC(=O)Cc2cccs2)cc1`, -16.7%. To `CCc1ccc(Nc2nc(C)cc(C)n2)cc1` belongs -3.27%; to `COc1ccccc1-c1nnc(-c2ccc(C)cc2)o1`, -5.25%. Take `COCCNC(=O)c1cc2sc3ccccc3c2s1`: the “activity change, negative = inhibition” value was 8.29%.

With `O=C(N/N=C/c1cc(Cl)ccc1O)c1ccncc1`, the “activity change, negative = inhibition” value was -30.2%.

`COc1cc2nc(SCC(=O)NCc3ccco3)n(Cc3ccc(Cl)cc3)c(=O)c2cc1OC`: the “activity change, negative = inhibition” value was -14.3%. To `CCCCCCN1C=CC(=C2C(=O)c3ccccc3C2=O)C=C1` belongs -26.2%. In the case of `CC1CCN(Cc2nc(-c3ccc(Cl)cc3)no2)CC1` it was 3.04%. In the case of `CC1CC(C)C[N+](=C2C=C(N3CCCC3)CC(C)(C)C2)C1` (centres undefined) it was -24.1%. Consider `Cc1ccc(C(=O)C[n+]2cc(-c3ccc(C)cc3)n3c2CCCCC3)cc1`, for which the “activity change, negative = inhibition” value was -45%. In the case of `Cc1ccc(C(=O)NC2=NCCS2)cc1Cl` it was -3.46%; in that of `C=CC[n+]1c(-c2ccc(C)cc2)csc1Nc1ccc(NC(C)=O)cc1`, 3.35%. With `CCOc1ccc2nc(NC(=O)Cc3cccs3)sc2c1`, the “activity change, negative = inhibition” value is 3.36%. On to `CC(C)(CO)NC(=O)c1ccc2nc(Cc3cccc(Cl)c3)oc2c1`, for which the “activity change, negative = inhibition” value was -0.565%. To `Cc1nn(C)cc1/C=C/C(=O)c1cccs1` belongs 11%; to `CCOc1ccc(-n2c(-c3ccc(Br)cc3)c[n+]3c2CCCCC3)cc1`, -27.9%; to `O=C1c2ccccc2C(=O)N1CCSc1ccccc1`, 0.331%. In the case of `COc1cccc(NC(=O)Nc2cccc(C(=O)O)c2)c1` it was -7.18%.
